# Among all 360,000 compounds or so, about 7,500 (2.1%) were called active. Entries that show only a call come without a potency. Roughly 20% stayed inconclusive and do not appear here. The sample holds actives, similar compounds and a random draw of the others, so the mix is not that of the screen. The call rests on the fitted dose curve; in most records, active means well fitted inhibition curve with a large enough effect; inconclusive means small, poorly fitted or top-dose-only effect, or effect the other way; inactive means flat fitted curve, though single readings scatter.
# Experiment: Nrf2 qHTS screen for inhibitors; further: nearly all actives have a fitted effect of over 60% in size
# Settings: A549 ARE-Fluc reporter, luciferase luminescence, 18-24 h; series mostly up to 46 µM
# Procedure, shortened: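 Quantitative HTS in A549 cells stably bearing an antioxidant response element-firefly luciferase construct. Inhibition of Nrf2-driven transcription was scored by luminescence after 18-24 h of compound exposure at 37 °C.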
# Potency means the concentration at half of the fitted maximal effect.
Compound,Potency,"activity change, negative = inhibition"
COc1cccc(-c2nc(CS(=O)(=O)CC(=O)N3CCN(c4cc(C)ccc4C)CC3)c(C)o2)c1,2.59 µM (active),
S=C(NCC1CCCO1)N1CCN(c2ccc(Cl)c(Cl)c2)CC1 (stereo not given),14.6 µM (active),
COc1ccc(-n2nnnc2SCC(=O)c2ccc(OC)c(OC)c2)cc1,16.4 µM (active),
Cc1ccc(NC(=O)c2oc3ccccc3c2NC(=O)Cc2cccs2)cc1,inactive,
OCC(O)C1OCOC(C(O)CO)C1O (stereo not given),inactive,
Cc1ccc(CNC(=O)CSc2c3c(nc4cc(Cl)ccc24)CCCC3)cc1,inactive,
CC1Cc2ccccc2N1S(=O)(=O)c1cccc(C(=O)NCC(c2ccco2)N2CCCC2)c1 (stereo not given),inactive,
Cc1c(C(=O)Nc2cccc(S(=O)(=O)N3CCOCC3)c2)oc2ccccc12,inactive,
CCOC(=O)c1cnc(SCC(=O)Nc2cccc(OC)c2)nc1N,25.9 µM (active),
COc1cccc(OC2=NS(=O)(=O)c3ccccc32)c1,,1.62% [at 65.3 µM] (inactive)
COc1ccc(-c2nc3ccccc3s2)cc1NC(=O)COc1ccccc1C,inactive,
Cc1cc(C)c(NC(=O)CSc2nc3ccncc3[nH]2)c(C)c1,inactive,
CCOC(=O)c1ccc(CSc2nnc3cc(C)c4ccccc4n23)cc1,inactive,
CC(=O)N1CCCc2cc(S(=O)(=O)CCC(=O)N3CCN(c4ccccc4)CC3)ccc21,inactive,
COc1ccc(C(=O)OCC(=O)c2cc(C)n(CC3CCCO3)c2C)cc1[N+](=O)[O-] (stereo not given),inactive,
Cc1ccc(C)c(N2CCN(C(=O)CCc3nc(-c4cccc(C(F)(F)F)c4)no3)CC2)c1,inactive,
CC(C)OCCCNC(=O)c1cc(Sc2ccc(F)cc2)nc2ccccc12,inactive,
COC(=O)[C@@]1(C)[C@H]2C(=O)N(Cc3ccccc3)C(=O)[C@H]2[C@H]2CN=C(SCC3CC3)N21,inactive,
CCN(CC)S(=O)(=O)c1ccc(NC(=O)c2cnc(C)cn2)cc1,inactive,
O=C(NCCCO)c1nn(-c2ccc(Cl)cc2)nc1CO,inactive,
COc1ccc(N(C)C(=O)CCS(=O)(=O)c2cccc3nsnc23)cc1,inactive,
O=C1c2ccccc2C(=O)N1c1ccc(S(=O)(=O)N2CCOCC2)c2ccccc12,inactive,
COc1ccc2sc(-c3ccc(N(C)C)cc3)c(C#CCO)c2c1,inactive,
Cc1cc(Br)ccc1NC(=O)c1cnc(N2CCN(c3ccccn3)CC2)c2ccccc12,11.6 µM (active),
FC(F)(F)c1cc(Nc2nc3ccccc3c3nncn23)ccc1Cl,inactive,
